Sampled rows, rich in hits. Any-hit rate of the full collection: about 3%.
C8 TRAIL sens – sensitizes caspase-8 expressing cells to TRAIL; NB7+C8 cells + TRAIL, ATPlite viability luminescence; inhibition (viability loss, TRAIL sensitization), % at 10 µM; 360,000 tested, 1% active;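 active means compounds causing at least 50% loss of cell viability in the single-dose screen, relative to plate controls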
SENP8 block-1 – inhibitors of human SENP8 protease. Q96LD8. purified SENP8, Z-RLRGG-aminoluciferin cleavage, luminescence. inhibition, % at 10 µM. 330,000 tested, 1.2% active; in the data active means inhibition above about 50%
SENP7 block – blocks the human protease SENP7 | Q9BQF6 | recombinant SENP7, Z-RLRGG-aminoluciferin luminescence, 40 min | inhibition, % at 5 µM | 330,000 tested, 1.5% active;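 active means inhibition above about 50% at the single test dose, limit read from the data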;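 further: plate controls were DMSO with enzyme for no effect and no enzyme buffer wells for full effect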
Target sequence (Q9BQF6 706-1050 limits assumed): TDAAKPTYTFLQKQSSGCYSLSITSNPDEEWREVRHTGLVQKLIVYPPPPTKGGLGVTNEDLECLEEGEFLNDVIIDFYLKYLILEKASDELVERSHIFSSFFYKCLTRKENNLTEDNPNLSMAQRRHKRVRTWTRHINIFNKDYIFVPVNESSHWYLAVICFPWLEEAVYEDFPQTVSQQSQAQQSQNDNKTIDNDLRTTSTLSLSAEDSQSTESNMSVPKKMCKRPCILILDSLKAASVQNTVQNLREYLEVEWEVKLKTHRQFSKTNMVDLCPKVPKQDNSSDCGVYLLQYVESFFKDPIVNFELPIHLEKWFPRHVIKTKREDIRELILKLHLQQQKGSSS
SENP6 block – SENP6 protease inhibition. Recombinant SENP6 catalytic domain, aminoluciferin luminescence. 330,000 tested, 1.8% active. inhibition, % at 10 µM. AID 2599;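 active means inhibition above about 50% at the single tested dose, limit read from the data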;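 further: plate controls were DMSO wells with enzyme for no effect and DMSO wells lacking enzyme for full effect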
PPC-1+TRAIL kill – compounds killing PPC-1 cancer cells with TRAIL present (potentiator screen, no TRAIL-free arm); PPC-1 cells + TRAIL, ATPLite viability luminescence; cell killing (% activity), % at 4 µM or 5 µM; 220,000 tested, 0.41% active;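 active means cell killing above 50% in the first pass at 4 µM, then a duplicate retest at 5 µM averaging 50% or more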;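 further: plate controls were cells with TRAIL plus DMSO for no effect and medium-only wells lacking cells for full effect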
SENP8 block-2 – SENP8 (human) protease inhibition; Q96LD8; recombinant SENP8, Nedd8 substrate fluorescence; inhibition, % at 20 µM; 360,000 tested, 0.64% active; in the data active means inhibition mostly above about 40%, no sharp cut-off; inactive means mostly below about 27%
SENP8 confirm – confirmation of human SENP8 protease inhibitors; shares compounds with SENP7 block; Recombinant SENP8, Z-RLRGG-aminoluciferin luminescence, 60 min; inhibition, % at 12.5 µM; 6,200 tested, 40% active;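 active means mean inhibition across replicates above about 50%, limit read from the data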
SENP6 confirm – confirmation of human SENP6 protease inhibitors. shares compounds with SENP7 block. recombinant SENP6, Z-RLRGG-aminoluciferin luminescence. inhibition, % at 12.5 µM. 6,200 tested, 58% active
SENP7 conf – confirmation of human SENP7 protease inhibitors. shares compounds with SENP7 block. AID 488917. recombinant SENP7, Z-RLRGG-aminoluciferin luminescence, 40 min. inhibition, % at 12.5 µM. 6,200 tested, 69% active
Casp3 select – selectivity test for SENP inhibitors: human caspase-3 inhibition; shares compounds with SENP7 block; purified caspase-3, Z-DEVD-aminoluciferin luminescence, 60 min; inhibition, % at 12.5 µM; 6,200 tested, 60% active; AID 488918;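 active means mean inhibition above about 50%, limit read from the data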;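 further: plate controls were enzyme with DMSO for no effect and wells without caspase-3 for full effect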
Target sequence (P42574 28-227 limits assumed): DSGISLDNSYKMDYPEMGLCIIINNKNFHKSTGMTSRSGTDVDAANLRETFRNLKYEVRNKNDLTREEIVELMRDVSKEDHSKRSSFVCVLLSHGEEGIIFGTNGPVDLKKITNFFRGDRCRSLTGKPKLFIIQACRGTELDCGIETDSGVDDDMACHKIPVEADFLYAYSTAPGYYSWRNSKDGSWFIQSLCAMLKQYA
SENP luc ctr – luminescence interference (SENP counter-screen). 6,200 tested, 39% active. inhibition, % at 12.5 µM. shares compounds with SENP7 block. Pre-incubated SENP8/Z-RLRGG-aminoluciferin, luciferase luminescence interference;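 active means mean inhibition above about 50% when retested at one dose, limit read from the data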;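 further: plate controls were DMSO wells with completed reaction for no effect and substrate without enzyme for full effect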
The depositor's hits bear a star; . = no result shown.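 How the source made its calls, unless noted: active means mean inhibition above about 50% in the one-dose retest (limit read from the data); inactive means the rest.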

SMILES	C8 TRAIL sens	SENP8 block-1	SENP7 block	SENP6 block	PPC-1+TRAIL kill	SENP8 block-2	SENP8 confirm	SENP6 confirm	SENP7 conf	Casp3 select	SENP luc ctr
O=[N+]([O-])c1ccc(N=NNc2ccccc2)cc1	2.8	29.4	39.8	59.3*	-18.4	-7.4	47.5	48.6	75.4*	16.8	25.2
CC(C)(C)OC(=O)NCCC(=O)N/N=C/c1cccc2cccnc12	0.2	-3.4	7.9	-12.6	16.6	22.0	.	.	.	.	.
Cc1ccc(C2CCN(C(=O)Nc3ccc(F)cc3)C2)cc1 (stereo not drawn)	5.2	-5.0	3.8	60.9*	15.0	12.4	9.4	1.3	13.0	17.7	12.2
CCOc1cc(/C=C2\NC(=S)N(c3c(C)n(C)n(-c4ccccc4)c3=O)C2=O)ccc1O	-13.6	6.6	-0.3	9.2	-15.6	-15.7	.	.	.	.	.
COc1ccc2oc(C(=O)Nc3ccc(C)cn3)c(C)c2c1	33.1	-7.8	39.6	-1.8	.	-85.6	.	.	.	.	.
N#CC(C#N)=NNc1ccc([N+](=O)[O-])cc1	-18.8	74.4*	44.3	81.5*	5.9	24.1	10.8	82.5*	93.2*	61.2*	82.6*
COc1ccc(/C=C/C(=O)NC(=S)N2CCOCC2)cc1	6.7	45.7	70.2*	70.1*	.	-2.5	61.6*	56.4*	83.3*	80.4*	67.1*
CCOC(=O)c1ccc(NC(=O)c2cnccn2)cc1	-3.0	-19.0	-7.0	-19.5	9.7	-10.4	.	.	.	.	.
FC(F)(F)c1ccccc1Cc1c(C2CCCCC2)nc2c3ccccc3ccn12	-0.6	.	.	.	.	-84.1	.	.	.	.	.
COc1ccc(/C=C2\CCC(C3CCCC3)C2=O)cc1 (stereo not drawn)	-1.0	77.4*	90.0*	54.4*	.	12.8	45.2	49.1	49.5	69.2*	10.9
CCOC(=O)[C@]12CCCC=C1N(CCC1=CCCCC1)C(=O)[C@H](CC(=O)N1CCN(C(=O)C3CC3)CC1)C2	7.6	.	.	.	.	35.0	.	.	.	.	.
O=[N+]([O-])c1ccc2nc(-c3ccccc3)n(OCc3ccc(Cl)cc3)c2c1	13.6	65.6*	84.3*	86.3*	19.4	15.2	11.3	10.6	11.4	10.9	0.2
CC(=O)c1ccc(OC2(C)CCN(Cc3csc4ccccc34)C2)cc1 (stereo not drawn)	4.5	.	.	.	.	13.3	.	.	.	.	.
CCCCC1CCC(c2nc(-c3ccccn3)no2)CC1 (stereo not drawn)	11.8	54.2*	41.4	71.5*	27.0	17.1	10.6	28.1	0.7	25.1	26.4
O=C(Nc1nnc(S(=O)(=O)N2CCCC2)s1)c1cccc([N+](=O)[O-])c1	16.6	33.9	19.7	51.9*	.	1.6	10.1	30.1	5.5	25.8	2.4
Cc1cccc(C)c1NC(=O)CN(Cc1ccccc1)Cc1ccccc1	3.1	.	.	.	.	12.9	.	.	.	.	.
CCOC(=O)c1ccc(NC(=O)C(=O)NCc2ccco2)cc1	-1.1	-1.5	-7.7	-13.4	18.0	-42.4	.	.	.	.	.
COC(=O)[C@@]12C[C@@H](CC(=O)NCCC(C)C)C(=O)N(CCc3ccc(OC)c(OC)c3)C1=CCC(C)(C)C2	1.3	.	.	.	.	17.5	.	.	.	.	.
O=C(COc1cc2oc(=O)c3c(c2cc1Cl)CCC3)Nc1cccnc1	0.1	1.4	66.5*	22.7	.	-70.7	12.9	7.8	16.1	15.0	2.8
CN1CCN(C(=O)c2ccc(NS(=O)(=O)c3cccc([N+](=O)[O-])c3)cc2)CC1	-1.3	-1.5	1.1	-2.5	.	11.0	.	.	.	.	.
Cn1cccc1C(=O)C(=O)Nc1ccccc1	32.2	80.0*	93.9*	92.2*	22.0	24.2	89.0*	89.8*	99.8*	95.3*	88.5*
N/C(=N\OC(=O)c1ccccc1Cl)c1ccccc1	65.5*	95.2*	98.5*	94.4*	32.8	12.0	96.7*	98.7*	102.8*	96.9*	95.6*
O=c1oc(-c2cccs2)nc2scc(-c3cccs3)c12	-2.4	-16.9	-25.6	-21.8	-0.1	-120.9	.	.	.	.	.
O=C1/C(=C/Nc2ccc3c(c2)OCO3)CCc2ccccc21	85.8*	97.9*	98.2*	97.0*	27.1	-429.2	-23.9	100.7*	103.8*	98.2*	85.1*
O=C1CNC(=S)N1c1nc(-c2ccccc2)cs1	-1.1	88.2*	87.8*	96.1*	16.6	18.3	-4.3	5.5	2.5	14.0	7.1
SMILES	C8 TRAIL sens	SENP8 block-1	SENP7 block	SENP6 block	PPC-1+TRAIL kill	SENP8 block-2	SENP8 confirm	SENP6 confirm	SENP7 conf	Casp3 select	SENP luc ctr
Cc1cc(O)c(C(C)C)cc1N=Cc1ccc(N(C)C)cc1	3.3	.	.	.	.	38.3	.	.	.	.	.
O=C(O)CCNc1ccc(NCCC(=O)O)c2c1C(=O)c1ccccc1C2=O	0.6	19.8	12.2	4.5	.	23.2	.	.	.	.	.
COc1cc(OC)cc(C(=O)OCC(=O)c2cc(C)n(CC3CCCO3)c2C)c1 (stereo not drawn)	15.3	47.9	21.7	68.0*	.	0.2	57.4*	49.1	78.8*	52.8*	3.4
Cc1ccc(C(=O)Nc2ccc3ccccc3n2)cc1	49.8*	79.9*	86.0*	86.3*	.	10.9	88.4*	87.5*	96.7*	82.2*	77.1*
COc1cc(C(=O)Nc2ccc3c(c2)OCCO3)ccc1OC(C)C	15.6	-16.8	-7.3	-13.1	29.1	13.1	.	.	.	.	.
COc1ccc2occ(C(=O)c3ccc(N)cc3)c2c1	9.1	47.6	52.8*	40.4	.	-38.0	54.8*	54.4*	82.4*	44.5	64.7*
Cc1oc2ccc(OCc3ccc(F)cc3)cc2c1C(=O)O	-5.2	22.6	23.4	55.1*	-7.2	12.4	44.5	41.5	73.2*	61.8*	61.2*
CCCCSc1nnc(CSc2nc3nc(C)cc(C)n3n2)o1	18.8	-3.7	78.2*	-36.6	5.5	10.3	6.7	8.3	-6.5	-0.6	0.3
CN1CCN(/N=C/c2ccc(-c3ccccc3)cc2)CC1	7.5	78.6*	83.5*	21.7	21.4	2.3	81.7*	85.6*	98.3*	89.8*	50.2*
O=C1C(Nc2ccccc2)=CC(c2ccc(O)cc2)N1c1ccccc1 (stereo not drawn)	9.8	5.4	2.7	57.8*	11.2	-452.5	9.2	5.1	-3.4	4.0	1.6

Bioassay records (PubChem BioAssay)
